Hits are enriched below; roughly 8.9% of the tested compounds scored in any of these assays.
IMPase Li cell = membrane-permeable IMPase blocker, potentiated with lithium | CHO-M1 cells, IP1 TR-FRET (IP-One), carbachol + lithium | Potency, µM (doses to about 59.4 µM), for the others: at the top dose activity, negative = IMPase inhibition, most hits filed as inhibitors | actives 0.35% (n = 210,000);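 also: IP1 builds up when IMPase is blocked and the TR-FRET signal falls; potency is read from the fitted curve at half-maximal effect; plate controls were basal vehicle for no effect and high inhibitor control for full effect; nearly all actives have a fitted effect of over 50% in size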
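CHO cells stably expressing M1 receptor (2000/well, cultured 16–30 h) treated 30 min at 37C with compound plus low lithium. Cytosolic IP1 by TR-FRET (665/620 ratio and 620 channel) after 10 min lysis; AC50 by Hill fit.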
NPSR antagonist = blocks cAMP signaling of the human neuropeptide S receptor; CHO-NPSR cells, cAMP TR-FRET, antagonist mode; Potency, µM (highest dose often 38.3 µM), for the others: top-dose activity change, negative = inhibition, actives largely listed as inhibitors; Q6W5P4; AID 1461; actives 1% (n = 220,000); also: potency is read from the fitted curve at half-maximal effect; nearly all actives have a fitted effect of over 50% in size
Target sequence (Q6W5P4 whole entry, looked up): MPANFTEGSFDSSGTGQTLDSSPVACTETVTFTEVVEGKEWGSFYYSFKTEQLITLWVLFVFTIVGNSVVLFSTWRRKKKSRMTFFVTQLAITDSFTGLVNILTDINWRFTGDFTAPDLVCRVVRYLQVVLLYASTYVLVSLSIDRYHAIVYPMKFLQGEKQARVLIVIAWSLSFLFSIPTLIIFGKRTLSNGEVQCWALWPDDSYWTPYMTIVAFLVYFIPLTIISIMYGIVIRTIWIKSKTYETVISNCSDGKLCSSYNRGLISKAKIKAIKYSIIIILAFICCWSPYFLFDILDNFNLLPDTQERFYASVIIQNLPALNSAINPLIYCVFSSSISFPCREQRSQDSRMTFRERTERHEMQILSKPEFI
ALDH1A1 inh = ALDH1A1 (human) enzyme inhibition. P00352. Purified ALDH1A1, NADH fluorescence, propionaldehyde substrate. Potency, µM (titrated, usually from 75.3 µM), for inactives: at the highest dose activity, negative = inhibition, most hits filed as inhibitors. actives 7.3% (n = 220,000). AID 1030; active = well fitted inhibition curve with a large enough effect, not every such curve was filed as active; inconclusive = small, poorly fitted or top-dose-only effect, or another doubt; inactive = no such curve, though single readings can be large or run the other way;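 also: potency is read from the fitted curve at half-maximal effect; plate controls were no enzyme wells and a reference inhibitor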
ALOX12 inhib = 12-hLO (ALOX12) enzyme inhibition. Potency, µM (titrated, usually from 57.1 µM), for the others: at the highest dose activity change, negative = inhibition, usual class: inhibitors. P18054. actives 0.12% (n = 150,000). purified 12-hLO, xylenol orange hydroperoxide absorbance; also: potency is read from the fitted curve at half-maximal effect; nearly all actives have a fitted effect of over 55% in size
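Purified human 12hLO (150 nM final) was preincubated with compounds for 15 min at room temperature in 25 mM Hepes pH 7.0, 0.01% Triton X-100, then reacted with 40 uM arachidonic acid for 30 min. Hydroperoxide was detected with ferrous iron/xylenol orange.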
HPGD block = blocks human HPGD enzyme activity; actives 4.3% (n = 150,000); Potency, µM, for inactives: at the top dose activity change, negative = inhibition, usual class: inhibitors; purified HPGD, NADH fluorescence kinetic, PGE2 substrate; active = well fitted inhibition curve with a large enough effect, not every such curve was filed as active; inconclusive = small, poorly fitted or top-dose-only effect, or another doubt; inactive = no such curve, though single readings can be large or run the other way; also: potency is read from the fitted curve at half-maximal effect
Target sequence (P15428 whole entry, looked up): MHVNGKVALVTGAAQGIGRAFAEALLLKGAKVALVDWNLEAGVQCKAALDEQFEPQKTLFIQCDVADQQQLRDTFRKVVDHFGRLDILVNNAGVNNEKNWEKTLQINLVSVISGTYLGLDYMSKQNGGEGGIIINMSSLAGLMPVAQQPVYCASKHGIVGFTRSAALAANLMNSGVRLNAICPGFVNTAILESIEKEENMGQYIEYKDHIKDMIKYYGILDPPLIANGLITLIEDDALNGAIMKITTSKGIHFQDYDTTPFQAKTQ
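20 nM HPGD preincubated 15 min at room temperature with compound in 50 mM Tris-HCl pH 8, 0.01% Tween 20. Started with 1 mM NAD+ and 30 uM prostaglandin E2; NADH fluorescence (360/450 nm) read 5 times over 30-s intervals, last minus first.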
IMPase cell inh = membrane-permeable compound that blocks inositol monophosphatase | inhibition (IP1 accumulation), % at 46.1 µM | 120,000 tested, under 10 active | CHO-M1 cells, IP1 accumulation, HTRF TR-FRET ratio | P97697 | AID 901; active = well fitted curve in the direction sought with a large enough effect in the signal ratio, not every such curve was filed as active; inconclusive = small, poorly fitted or top-dose-only effect, or a change in a side signal; inactive = no such curve, though single readings can be large or run the other way; the % refers to the signal ratio;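 also: cells stimulated with carbachol in lithium chloride buffer; plate controls were DMSO basal wells for no effect and reference inhibitor wells for full effect; higher means more IMPase inhibition seen as more IP1 and lower FRET ratio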
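Cellular IMPase inhibition is scored as a rise in cytosolic IP1, detected by competitive TR-FRET between d2-labelled IP1 and a europium anti-IP1 antibody. M1-expressing CHO cells were stimulated with carbachol for 30 min at 37C, with lithium (50 mM LiCl) present in the buffer.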
Numbers without * were called inactive; [ ] = dose if it differs, or a comment. Unless noted, calls follow the shape of the dose curve; as a rule, active = well fitted curve in the direction sought with a large enough effect; inconclusive = small, poorly fitted or top-dose-only effect, or another doubt; inactive = no such curve, though single readings can be large; an effect the other way counts as inactive or inconclusive. Unless noted, % is scaled to controls: 0 for no effect and ±100 for the full control effect.

For CCN(CC)c1ccc(/C=C/C(=O)C2C(=O)C=C(C)OC2=O)cc1 (configuration not stated) the results were IMPase Li cell -16%, NPSR antagonist -18% and ALDH1A1 inh 18µM*.
For COc1ccc(CCN(C)C(=O)C2CCN(Cc3ccc(C)cc3)CC2)cc1OC the results were IMPase Li cell 9%, NPSR antagonist 5% and ALDH1A1 inh -11%.
Screening O=c1cc(CO)oc(C(Nc2ccccn2)c2cccc(F)c2)c1O (configuration not stated) returned IMPase Li cell 24%[38.3 µM], NPSR antagonist -3%[46.1 µM], ALDH1A1 inh 32µM*, ALOX12 inhib inconclusive, HPGD block -14% and IMPase cell inh -1.
`O=S(=O)(/C(=C/c1ccc(C(F)(F)F)cc1)c1nc2ccccc2[nH]1)c1ccccc1` gave IMPase Li cell 16%, NPSR antagonist 6.3µM*, ALDH1A1 inh inconclusive, ALOX12 inhib -5%, HPGD block -27% and IMPase cell inh 15.
`COC(=O)C(N)Cc1ccc(O)cc1` (configuration not stated) gave IMPase Li cell 5%[38.3 µM], NPSR antagonist 5%[46.1 µM], ALDH1A1 inh 9%, ALOX12 inhib 3%, HPGD block 7% and IMPase cell inh 6.
For CC(C)Sc1nc2c(c(=O)[nH]c(=O)n2C)n1CC(O)COc1ccccc1 (configuration not stated) the results were IMPase Li cell 9%, NPSR antagonist 1% and ALDH1A1 inh inconclusive.
`COc1ccc(OC)c(NS(=O)(=O)c2cc(OC)ccc2OC)c1` gave IMPase Li cell 25%[38.3 µM], NPSR antagonist -17%[46.1 µM], ALDH1A1 inh 1%, ALOX12 inhib -3%, HPGD block -14% and IMPase cell inh 3.
COc1cc(/C=C2/SC(=O)NC2=O)ccc1Oc1ccc([N+](=O)[O-])cc1[N+](=O)[O-] was read as NPSR antagonist 13µM*.
For Fc1ccc(CNC(=S)Nc2ccc(Cl)cc2)cc1 the results were IMPase Li cell 1%[38.3 µM], NPSR antagonist -14%[46.1 µM], ALDH1A1 inh 2%, ALOX12 inhib -6%, HPGD block -15% and IMPase cell inh -2.
Screening CS(=O)(=O)Oc1ccc2c(c1)O/C(=C\c1cccnc1)C2=O returned NPSR antagonist 2% and ALDH1A1 inh 11µM*.
Screening Cc1noc(/C=C/N(C)C)c1S(=O)(=O)NC1CCCCC1 returned IMPase Li cell -17%[38.3 µM], NPSR antagonist -10%[46.1 µM], ALDH1A1 inh inconclusive, ALOX12 inhib -14%, HPGD block -16% and IMPase cell inh 3.
`Cc1cc(SCC(=O)Nc2ccc(Cl)cc2)nc2ccccc12` gave IMPase cell inh 5.
Screening COc1ccccc1CNC(=O)CSc1ccsc1[N+](=O)[O-] returned IMPase Li cell 4%, NPSR antagonist -2% and ALDH1A1 inh -7%.
Cc1ccc2nc3sc(C(=O)N4CCCc5ccccc54)c(N)c3cc2c1 was read as IMPase Li cell 3%, NPSR antagonist -20%[46.1 µM], ALDH1A1 inh -4%, ALOX12 inhib 0%, HPGD block -13% and IMPase cell inh -4.
Screening CCCCN(CC)Cc1ccc(CNC(=S)Nc2cccc(F)c2)o1 returned IMPase Li cell -3%, NPSR antagonist -14% and ALDH1A1 inh 14µM*.
Screening O=C(Nc1ccc2c(c1)OCCO2)c1cc(-c2ccccn2)nc2ccc(Br)cc12 returned IMPase Li cell 13µM*, NPSR antagonist -28% and ALDH1A1 inh 5%.
For CN(C)c1ncc2nc(-c3ccc(F)cc3)c(=O)n(CCc3ccccc3)c2n1 the results were IMPase Li cell 10µM* and ALDH1A1 inh inconclusive.
For CC(C)C(=O)NC(=S)Nc1ccc(CN2CCOCC2)cc1 the results were IMPase Li cell 4%, NPSR antagonist -9% and ALDH1A1 inh 7%.
Cc1nc2c(C)cccc2cc1C(=O)N/N=C/c1ccc(N(C)C)cc1 was read as IMPase Li cell 36%[38.3 µM], NPSR antagonist -14%[46.1 µM], ALDH1A1 inh 11µM*, ALOX12 inhib 9%, HPGD block -18% and IMPase cell inh inconclusive.
For O=C(Cn1cnc2ccccc2c1=O)NCCC(=O)N1CCN(Cc2ccccc2)CC1 the results were IMPase Li cell 21%[38.3 µM], NPSR antagonist -4%[46.1 µM], ALDH1A1 inh inconclusive, ALOX12 inhib 2%, HPGD block -4% and IMPase cell inh 0.
Screening Cc1ccc(N2C(=O)C3C(C2=O)N2CCCN2C3c2ccccc2)cc1C (configuration not stated) returned IMPase Li cell 2%, NPSR antagonist -2% and ALDH1A1 inh -4%.
Screening COC(=O)c1ccc(C2Nc3c(C)cc(C)cc3C3C=CCC32)cc1 (configuration not stated) returned IMPase cell inh 2.
Screening CCCOC(=O)CCCCCCCCC(O)CN1CCCCC1 (configuration not stated) returned IMPase Li cell 45%, NPSR antagonist -2% and ALDH1A1 inh 18µM*.
CCOc1ccc(N(CC(=O)NCc2ccccc2)S(C)(=O)=O)cc1 was read as IMPase Li cell -2%[38.3 µM], NPSR antagonist -3%[46.1 µM], ALDH1A1 inh 9%, ALOX12 inhib -2%, HPGD block -1% and IMPase cell inh -8.
Screening CC(=O)NC1=C(NC2CCS(=O)(=O)C2)C(=O)c2ccccc2C1=O (configuration not stated) returned IMPase Li cell -8%, NPSR antagonist 19%, ALDH1A1 inh 4%, ALOX12 inhib 9%, HPGD block 11µM* and IMPase cell inh inconclusive.
For CCNc1nc(NC(C)(C)C)nc(N2CCCC2)n1 the results were IMPase Li cell 2%, NPSR antagonist 1%[46.1 µM], ALDH1A1 inh 5%, ALOX12 inhib -3%, HPGD block -7% and IMPase cell inh 9.
Screening Cc1ccc(N=C2NC(=O)/C(=C\c3ccco3)S2)cc1 returned IMPase Li cell 11%, NPSR antagonist -18%, ALDH1A1 inh -11%, ALOX12 inhib -19% and HPGD block inconclusive.
For COc1ccc(-c2noc(CCC(=O)Nc3cc(OC)ccc3OC)n2)cc1 the results were IMPase Li cell -8%[38.3 µM], NPSR antagonist -17%[46.1 µM], ALDH1A1 inh 7.1µM*, ALOX12 inhib 7%, HPGD block -14% and IMPase cell inh 6.
